Only some compounds are listed: those with a hit (about 4.7% of all), similar ones and a draw of the others.
D1 ag – agonists of human D1 dopamine receptor. P21728. HEK293 T-REx D1 cells, calcium flux, agonist mode. activation, % at 2 µM. 360,000 compounds, 1% hits. AID 504660; further: 0% is about no effect
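Tetracycline-induced HEK293 TREx D1 cells, force-coupled to calcium signalling, were dye-loaded with a no-wash calcium kit. Compound was pin-added after a 10 s baseline. Fluorescence was read kinetically at 1 cycle/s for 180 s, with calcium rises flagged as agonism.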
D1 PAM – potentiators of human D1 dopamine receptor; P21728; HEK293 TREx D1 cells, calcium flux, dopamine EC20 potentiation; potentiation, % at 10 µM; 360,000 compounds, 0.036% hits; AID 504651; in the data active means potentiation above about 30%; further: 0% is about no effect
TRHR PAM – allosteric enhancers of human TRH receptor. P34981. TRHR cells, fluo-8 calcium fluorescence, EC20 TRH enhancement. enhancement, % at 2 µM. 360,000 compounds, 0.66% hits; in the data active means enhancement above about 30%; further: 0% is about no effect
Target sequence (P34981 whole entry, looked up): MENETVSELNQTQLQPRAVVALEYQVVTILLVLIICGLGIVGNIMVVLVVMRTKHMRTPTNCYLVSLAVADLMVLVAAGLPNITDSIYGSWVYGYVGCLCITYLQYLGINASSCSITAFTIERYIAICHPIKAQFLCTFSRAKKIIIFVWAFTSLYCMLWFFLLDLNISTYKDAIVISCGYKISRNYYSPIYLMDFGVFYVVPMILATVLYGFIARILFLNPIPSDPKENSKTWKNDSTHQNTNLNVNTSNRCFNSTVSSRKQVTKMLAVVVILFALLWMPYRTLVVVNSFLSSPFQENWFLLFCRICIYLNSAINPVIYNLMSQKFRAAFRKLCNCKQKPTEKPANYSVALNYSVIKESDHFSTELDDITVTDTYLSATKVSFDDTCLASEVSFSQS
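Enhancer read-out: after compound pinning and an initial kinetic agonist-mode read, an EC20 of TRH (10 nM final) was injected and fluo-8 calcium signal (Ex 480/Em 530) followed at 1 s/cycle for 100 cycles in TRHR-expressing cells.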
TRHR ag – TRH receptor (human) agonism; TRHR cells, calcium flux fluo-8, FDSS agonist mode; P34981; 360,000 compounds, 0.18% hits; activation, % at 2 µM; further: 0% is about no effect
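In this calcium-flux screen, cells bearing human TRHR are dye-loaded with fluo-8, baselined for 10 cycles, then exposed to library compounds; positive kinetic calcium responses during the agonist phase mark hits, with TRH as control.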
D1 antagonist – antagonists of human D1 dopamine receptor. 360,000 compounds, 3.2% hits. HEK293 TREx D1 cells, calcium flux, dopamine EC80; stronger effect = lower value. P21728. activity change, negative = inhibition, % at 10 µM; in the data active means activity change below about -30%; further: on the % scale 0 is the no-effect control and ±100 the full control effect
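Calcium flux readout: force-coupled, inducible Hek293 Trex D1 line, cells induced overnight at 30 C with tetracycline, dye-loaded 30–90 min at RT. Antagonism scored against EC80 dopamine challenge given 180 s after compound.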
* = called active by the depositor. Unless noted, no stated cut-off is given here; in the data, active means activation above about 30%; inactive means the rest.

CSc1ncc(C(=O)Nc2ccc(C)c(Cl)c2)c(-c2ccccc2)n1 was read as D1 ag 12, D1 PAM 1, TRHR PAM -2, TRHR ag 0 and D1 antagonist 4.
For COc1ccc(Oc2ccc(N/C=C3/CCCC3=O)cc2)cc1 the results were D1 ag 2, D1 PAM -10, TRHR PAM 0, TRHR ag 0 and D1 antagonist -31*.
`O=C(CCCCCn1c(=S)[nH]c2ccc(N3CCOCC3)cc2c1=O)NC1CCN(Cc2ccccc2)CC1` gave D1 ag 0, D1 PAM -8, TRHR PAM 3, TRHR ag -1 and D1 antagonist -32*.
`Cc1csc2nc(COC(=O)COc3ccccc3F)cc(=O)n12` gave D1 ag 5, D1 PAM -4, TRHR PAM 3, TRHR ag 0 and D1 antagonist -46*.
COc1ccc(NC(=O)c2ccc3nc(CCc4ccccc4)oc3c2)cc1 was read as D1 ag 16, D1 PAM -5, TRHR PAM -3, TRHR ag 1 and D1 antagonist 6.
`COc1cc(OC)c(-c2c3cc(O)c(=O)cc-3oc3cc(O)c(O)cc23)cc1OC` gave D1 ag 626*, D1 PAM 32*, TRHR PAM 152*, TRHR ag 266* and D1 antagonist 71.
Screening O=S(=O)(NCC(c1ccco1)N1CCCCC1)c1ccccc1C(F)(F)F (stereo not drawn) returned D1 ag 2, D1 PAM -1, TRHR PAM -7, TRHR ag 1 and D1 antagonist -42*.
COc1cn(CC(=O)Nc2ccc(C)cc2)c(CN2CCCCC2)cc1=O was read as D1 ag 3, D1 PAM -2, TRHR PAM 2, TRHR ag 0 and D1 antagonist -46*.
Cc1ccc(S(=O)(=O)N2CCN(C(=O)c3ccc(OCc4c(C)noc4C)cc3)CC2)cc1 was read as D1 ag 2, D1 PAM -5, TRHR PAM 1, TRHR ag 0 and D1 antagonist -1.
CC(NC(=O)Nc1ccc([N+](=O)[O-])cc1)C(c1ccccc1)N1CCOCC1 (stereo not drawn) was read as D1 ag 173*, D1 PAM -1, TRHR PAM 2, TRHR ag -1 and D1 antagonist 167.
Screening CCc1ccc(N2CC(C)Cn3c2nc2c3c(=O)n(CC(=O)O)c(=O)n2C)cc1 (stereo not drawn) returned D1 ag 1, D1 PAM -2, TRHR PAM 28, TRHR ag 2 and D1 antagonist 25.
Screening NC(=O)c1nsc(C(=O)N(c2ccccc2F)C(C(=O)NCc2ccc(F)cc2)c2ccc(O)cc2)c1N (stereo not drawn) returned D1 ag 10, D1 PAM -1, TRHR PAM 30*, TRHR ag 1 and D1 antagonist 7.
`COc1ccc(-c2nc(/C=C3\C(C)=Nc4ccccc43)c(O)o2)cc1` gave D1 ag 33*, D1 PAM -5, TRHR PAM 2, TRHR ag 8 and D1 antagonist -15.
O=C(CNCCc1ccc(Cl)cc1)Nc1ccc(C(=O)N2CCCCC2)cc1 was read as D1 ag 34*, D1 PAM -11, TRHR PAM -2, TRHR ag 1 and D1 antagonist -16.
For CCOc1ccc(CCNC(=O)Cn2ncn3c(cc4sc(C)cc43)c2=O)cc1OCC the results were D1 ag 0, D1 PAM 2, TRHR PAM 4, TRHR ag 0 and D1 antagonist 11.
Screening CC(C)CCNC(=O)C(=O)Nc1c2c(nn1-c1ccc(Cl)cc1)CSC2 returned D1 ag -1, D1 PAM 0, TRHR PAM 5 and TRHR ag 0.
NC(=O)c1c(NC(=O)c2noc3c2CCCC3)sc2c1CCCC2 was read as D1 ag -3, D1 PAM 2, TRHR PAM 10, TRHR ag -1 and D1 antagonist 8.
`Cc1nc(SCC(=O)Nc2cc(C)on2)c2c(=O)n(C)c(=O)n(C)c2n1` gave D1 ag 3, D1 PAM -16, TRHR PAM 4, TRHR ag -1 and D1 antagonist -64*.

Screening results deposited in PubChem BioAssay by National Center for Advancing Translational Sciences (NCATS).
